This note sets out measurements from PubChem BioAssay (Tox21).

Assay [1] in a line: A CellTox Green Cytotoxicity Assay to monitor cytotoxicity in HepG2 cells - 8 hour (AID 1224890). Further: nearly all actives have a fitted effect of over 45% in size. The method in brief: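 Real-time cytotoxicity: fluorescence of a cell-impermeant cyanine dye binding DNA of dead HepG2 cells, measured repeatedly (0–40 h) during compound exposure at 37 C. Cells seeded 600/well with reagent, dosed after 5 h.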
Assay [2] can be described thus: qHTS assay to identify small molecule antagonists of the estrogen receptor alpha (ER-alpha) signaling pathway using the BG1 cell line in the presence of 0.1 nM 17-beta-estradiol - cell viability counter screen (AID 1259241). Further: nearly all actives have a fitted effect of over 40% in size. The method in brief:
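CellTiter-Fluor read (30 min, 37C) on ER-alpha/ERE-luc VM7Luc4E2 cells; 22 hr compound treatment; agonist 0.1 nM E2 final; same-well multiplex.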

In assay [3] the target is Estrogen receptor (Homo sapiens) (UniProt P03372). The experiment in a line: qHTS assay to identify small molecule antagonists of the estrogen receptor alpha (ER-alpha) signaling pathway using the BG1 cell line in the presence of 0.1 nM 17-beta-estradiol (AID 1259244). Further: nearly all actives have a fitted effect of over 50% in size. The method in brief:
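Luciferase luminescence (ONE-Glo, 30 min at room temperature) was read after 22 hr at 37C exposure to compounds plus 17beta-estradiol at 0.1 nM final. Cells were VM7Luc4E2 with endogenous ER-alpha and an ERE-driven luciferase, pre-cultured 5 days in hormone-depleted medium.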

Assay [4] is described as follows: qHTS assay to identify small molecule HDAC inhibitors (AID 1259364). Further: top concentration of the series differs between compounds; nearly all actives have a fitted effect of over 45% in size. In short, it runs like this: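 Luminescence read after 30 min room-temperature HDAC-Glo incubation measures cellular class I/II HDAC activity. Compounds were applied for 2 hr at 37 C to HCT-116 wild-type cells seeded the day before.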
Assay [5] in a line: qHTS assay to identify small molecule HDAC inhibitors - cell viability counter screen (AID 1259365). Further: series mostly up to about 92 µM; nearly all actives have a fitted effect of over 50% in size. The method in brief: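 To flag cytotoxic hits, 1,500 wild-type HCT-116 cells per well, plated the day before, receive test compounds for 2hr at 37 C before CellTiter-Glo reagent and a luminescence read.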
Assay [6] is described as follows: qHTS assay to identify small molecule agonists of the sonic hedgehog signaling (Shh) pathway - cell viability counter screen (AID 1259366). Further: nearly all actives have a fitted effect of over 50% in size. Further: potency means the concentration at half of the fitted maximal effect. In short, it runs like this:
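Fluorescence from CellTiter-Fluor reports live cells in this counter screen. NIH/3T3-derived Gli1-Luc reporter cells receive test compounds for 24hr at 37C; reagent goes in at 23hr.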

Assay [7] can be described thus: qHTS assay to identify small molecule antagonists of the sonic hedgehog signaling (Shh) pathway - cell viability counter screen (AID 1259367). Further: nearly all actives have a fitted effect of over 55% in size. Further: potency means the concentration at half of the fitted maximal effect. The method in brief:
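Tox21 library chemicals were tested on a Gli1-Luc NIH/3T3 clone (2,000 cells/well) stimulated by conditioned medium; viability was quantified as fluorescence from CellTiter-Fluor reagent added at 23 hr.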

Assay [8] in a line: qHTS assay to identify small molecule antagonists of the androgen receptor (AR) signaling pathway using the MDA cell line in the presence of 0.5 nM R1881 - cell viability counter screen (AID 1259242). Further: nearly all actives have a fitted effect of over 45% in size. In short, it runs like this: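 Live-cell protease activity was measured by CellTiter-Fluor fluorescence after 30 min. Before that, MDA-kb2 MMTV-luciferase cells had 16 hr at 37C without CO2, exposed to test compounds and 0.5 nM R1881 final.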

Assay [9] addresses Androgen receptor (Homo sapiens) (UniProt P10275). As to the kind of experiment: qHTS assay to identify small molecule antagonists of the androgen receptor (AR) signaling pathway using the MDA cell line in the presence of 0.5 nM R1881 (AID 1259243). Further: nearly all actives have a fitted effect of over 50% in size. In short, it runs like this: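 Luminescent reporter readout (ONE-Glo, 30 min, room temperature) after 16 hr co-treatment of MDA-kb2 cells with test compounds and 0.5 nM R1881 final, at 37C without CO2. The MMTV-driven luciferase responds to both AR and GR.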

The nature of assay [10]: qHTS assay to identify small molecule phospholipidosis (PLD) inducers (AID 1259344; active means well fitted curve in the direction sought with a large enough effect; an effect the other way counts as inactive or inconclusive). In short, it runs like this: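 Image-based: LipidTOX Red pit count/intensity per well and per cell; HepG2, 24 h compound at 37 C, PFA fixation, Hoechst counterstain.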

Where “and” joins values, the source holds several entries; their conditions need not be identical. Equal entries are not always repeated. Values without a mark were called inactive. Results filed as inconclusive are left out. Calls of active or inactive are those of the source. Unless noted, the call rests on the fitted dose curve; in most records, active means well fitted curve in the direction sought with a large enough effect in the repeat runs; inconclusive means weak or mixed curves; inactive means no such curve, though single readings can be large; an effect the other way counts as inactive or inconclusive.
On the % scale 0 is the no-effect control and ±100 the full control effect.

Androgen receptor (Homo sapiens), sequence (P10275 whole entry, looked up): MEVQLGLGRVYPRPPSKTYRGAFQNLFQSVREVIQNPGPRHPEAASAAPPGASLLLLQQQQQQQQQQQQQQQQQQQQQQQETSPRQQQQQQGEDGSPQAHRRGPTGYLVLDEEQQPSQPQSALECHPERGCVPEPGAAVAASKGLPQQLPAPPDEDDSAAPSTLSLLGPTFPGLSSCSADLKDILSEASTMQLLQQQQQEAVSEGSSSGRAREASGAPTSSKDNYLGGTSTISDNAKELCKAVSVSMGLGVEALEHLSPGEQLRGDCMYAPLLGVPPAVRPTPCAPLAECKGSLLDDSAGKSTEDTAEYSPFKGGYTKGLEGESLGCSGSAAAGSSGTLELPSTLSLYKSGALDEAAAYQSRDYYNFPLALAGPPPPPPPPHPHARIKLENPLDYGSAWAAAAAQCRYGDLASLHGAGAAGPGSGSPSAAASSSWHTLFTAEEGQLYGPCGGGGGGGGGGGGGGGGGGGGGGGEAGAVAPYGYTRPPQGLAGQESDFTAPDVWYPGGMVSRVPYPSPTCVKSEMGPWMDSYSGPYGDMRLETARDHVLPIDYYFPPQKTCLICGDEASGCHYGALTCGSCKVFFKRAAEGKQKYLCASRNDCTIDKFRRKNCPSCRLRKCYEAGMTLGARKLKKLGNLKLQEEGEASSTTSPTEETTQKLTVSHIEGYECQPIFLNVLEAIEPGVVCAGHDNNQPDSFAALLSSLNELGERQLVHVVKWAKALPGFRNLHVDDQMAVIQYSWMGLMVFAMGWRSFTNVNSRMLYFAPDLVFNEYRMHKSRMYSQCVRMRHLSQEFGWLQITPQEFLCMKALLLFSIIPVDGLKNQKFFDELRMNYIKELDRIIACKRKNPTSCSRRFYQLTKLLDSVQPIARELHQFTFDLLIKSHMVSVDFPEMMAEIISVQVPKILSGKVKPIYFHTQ
Estrogen receptor (Homo sapiens), sequence (P03372 whole entry, looked up): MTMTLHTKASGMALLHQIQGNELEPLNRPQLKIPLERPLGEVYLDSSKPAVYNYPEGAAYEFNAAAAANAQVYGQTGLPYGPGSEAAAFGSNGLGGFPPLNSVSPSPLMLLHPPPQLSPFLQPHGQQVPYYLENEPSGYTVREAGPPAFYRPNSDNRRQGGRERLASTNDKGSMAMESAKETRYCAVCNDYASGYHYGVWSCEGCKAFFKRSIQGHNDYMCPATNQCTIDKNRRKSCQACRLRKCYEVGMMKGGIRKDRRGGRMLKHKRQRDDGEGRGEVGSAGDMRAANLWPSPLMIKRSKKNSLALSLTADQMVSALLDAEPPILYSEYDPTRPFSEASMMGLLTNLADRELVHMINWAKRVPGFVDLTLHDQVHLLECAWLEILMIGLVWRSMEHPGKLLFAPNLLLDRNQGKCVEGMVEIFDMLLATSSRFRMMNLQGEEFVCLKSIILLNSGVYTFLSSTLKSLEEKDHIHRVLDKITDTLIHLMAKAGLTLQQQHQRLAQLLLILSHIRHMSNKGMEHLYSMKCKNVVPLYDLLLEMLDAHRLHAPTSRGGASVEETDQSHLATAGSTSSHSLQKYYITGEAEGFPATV

As to `C=C[Si](OC(=C)C)(OC(=C)C)OC(=C)C`, the Potency result in assay [1], in assay [4], in assay [6] and in assay [7] was “inactive” each time. In addition, the result in [2], in assay [3] and in [5] was inactive.
On to `FC1(F)C(F)(F)C(F)(F)C2(F)C(F)(F)C(F)(F)C(F)(F)C(F)(F)C2(F)C1(F)F` (configuration not stated), for which the Potency result in assay [1], in [8], in assay [9], in assay [10], in assay [4] and in assay [6] was “inactive” throughout. Moreover, in assay [7], the Potency entry was “inactive”. Also, the result in assay [3] and in assay [5] was inactive.
As to `NS(=O)(=O)c1cc(C(=O)NN2C[C@H]3[C@H]4CCC(C4)[C@H]3C2)ccc1Cl`, the Potency result in [1], in [8], in assay [9], in [4] and in [7] was “inactive” in each case. The result in [3] and in assay [5] was inactive.
In the case of `NC(=O)c1cn(Cc2c(F)cccc2F)nn1`, the Potency entry in assay [1], in assay [10], in [6] and in assay [7] was “inactive” in each case. Besides, the result in assay [2] and in assay [5] was inactive.
`CCSC(=O)N(CC(C)C)CC(C)C`: the Potency entry in assay [1], in [8], in assay [9], in assay [4] and in [7] was “inactive” each time. For the same compound, the result in assay [3] and in [5] was inactive.
Consider `NCCCNCCSP(=O)(O)O`, for which the cytotoxicity increase in [1] was 0.329% [at 6.97 µM]. The activity change, negative = cytotoxicity in assay [2] was -0.971% [at 8.39 µM]; in [5], 0.673% [at 8.39 µM]. The activity change, negative = inhibition was 3.05% [at 8.39 µM] in assay [3] and -1.97% [at 8.39 µM] in assay [4]. Besides, the Potency result in [10] is “inactive”. Also, the viability change, negative = cytotoxic in assay [7] was 5.98% [at 8.39 µM].
Regarding `CC(C)(C)c1ccc(O)c(O)c1`, the Potency entry in [1] and in [10] was “inactive” in each case. The outcome in [2] and in assay [5] was inactive. The Potency in assay [6] is 27.3 µM (active); in assay [7], 50.2 µM (active) and 24.3 µM (active).
Regarding `CCCc1cc(C(N)=S)ccn1`, the Potency entry in assay [1], in [8], in [10], in [4], in assay [6] and in assay [7] was “inactive” throughout. For the same compound, the result in [3] and in [5] was inactive.
Turning to `COCCc1ccc(OCC(O)CNC(C)C)cc1` (configuration not stated), the Potency entry in assay [1], in [10], in assay [6] and in assay [7] was “inactive” throughout. In addition, the result in [2] and in [5] was inactive.
For the compound `C/C=C(\C)C#N`, the Potency entry in assay [1], in assay [6] and in assay [7] was “inactive” each time. In addition, the result in assay [2] and in assay [5] was inactive.
As for `COC(=O)c1cc(C(=O)OC)cc(S(=O)(=O)O)c1`, the Potency entry in assay [1], in [4], in assay [6] and in [7] was “inactive” throughout. In addition, the outcome in [2] and in assay [5] was inactive.
Turning to `CCOC(=O)[C@H](CCc1ccccc1)N[C@@H](C)C(=O)N1[C@H](C(=O)O)C[C@@H]2CCC[C@@H]21`, the Potency entry in assay [1], in [10], in assay [6] and in assay [7] was “inactive” each time. Besides, the result in assay [2], in [3] and in assay [5] was inactive.
As for `O=C(O)CNC(=O)c1ccc([N+](=O)[O-])cc1`, the Potency result in assay [1], in assay [4], in assay [6] and in assay [7] was “inactive” throughout. The outcome in assay [2] and in assay [5] was inactive.
With `O=c1[nH]c(=O)n([C@H]2C[C@H](O)[C@@H](CO)O2)cc1I`, the Potency result in [1], in [10], in assay [4], in assay [6] and in assay [7] was “inactive” each time. Further, the result in [2] and in [5] was inactive.
For `C=CCOCC(CC)(CO)COCC=C`, the Potency entry in [1], in [4] and in assay [7] was “inactive” in each case. For the same compound, the result in [2] and in assay [5] was inactive.
Consider `N[C@H](C(=O)O)c1ccc(O)cc1`, for which, in assay [1], the cytotoxicity increase is -9.51% [at 15.8 µM]. Besides, the values for the activity change, negative = cytotoxicity in [2] and in assay [5] were 8.37% [at 19 µM] and -1.63% [at 19 µM], respectively. Also, the figures for the activity change, negative = inhibition in assay [3] and in assay [4] were 12.1% [at 19 µM] and -0.75% [at 19 µM], respectively. Also, the Potency entry in assay [10] and in [7] was “inactive” throughout. In addition, the viability change, negative = cytotoxic in assay [6] is -2.17% [at 19 µM].
In the case of `CCN(CC)CCOCCOC(=O)C1(c2ccccc2)CCCC1`, the Potency result in [1], in [10] and in assay [4] was “inactive” in each case. For the same compound, the result in [2], in [3] and in assay [5] was inactive.
On to `CCOC(=O)c1ccc(C)cc1`, for which the Potency result in assay [1], in assay [4], in assay [6] and in assay [7] was “inactive” throughout. The result in assay [2], in [3] and in [5] was inactive.
In the case of `O=[N+]([O-])c1ccc(F)cc1F`, the Potency result in [1], in [8], in assay [4], in assay [6] and in assay [7] was “inactive” each time. The result in assay [3] and in assay [5] was inactive.
For `O=S(O)CO`, the result in assay [2], in [3] and in assay [5] was inactive. In addition, the Potency entry in [8], in assay [9], in assay [10], in [4], in assay [6] and in assay [7] was “inactive” in each case.
On to `CC(=O)CC(C)C`, for which the outcome in [2] and in assay [5] was inactive. In addition, the Potency result in assay [8], in [9], in assay [4] and in assay [7] was “inactive” throughout.
